Hit rate of the full screen: of about 5,500 compounds, about 2,000 (36%) were called active. Roughly 18% stayed inconclusive and do not appear here. Cut-off read from the data, not from the text of the source: active = normalized growth mostly below about 0.91 (no sharp cut-off); inconclusive = no clear call, values can overlap the other calls; inactive = mostly above about 0.92. Some of the results follow.
Test: chemical genetic growth profiling, strain panel (AID 1159580);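 note: tested at 20 µM; growth read once vehicle control cultures reached saturation at 30 °C; 1 = growth at the plate median or of vehicle wells; lower values mean less growth of the strain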
Details: S. cerevisiae deletion strains, growth OD

Measured: normalized growth

CC1CN(S(=O)(=O)c2cccc3cnccc23)CCN1 (stereo not drawn)
inactive: locus YAL040C, strain CLN3, stronger effect = lower value 1.01 | locus YCL061C, strain MRC1 (second series), stronger effect = lower value 1.01 | locus YDR363W, strain ESC2, stronger effect = lower value 1.02 | locus YER002W, strain NOP16, stronger effect = lower value 1 | locus YGR078C, strain PAC10, stronger effect = lower value 1.02 | locus YJR075W, strain HOC1, stronger effect = lower value 0.996 | locus YMR307W, strain GAS1, stronger effect = lower value 0.997 | locus YNL128W, strain TEP1, stronger effect = lower value 1.01 | locus YNL153C, strain GIM3, stronger effect = lower value 1.01 | locus YNL175C, strain NOP13, stronger effect = lower value 1.01 | locus YNL197C, strain WHI3, stronger effect = lower value 1.01 | locus YNL224C, strain SQS1, stronger effect = lower value 1.03 | locus YNL322C, strain KRE1, stronger effect = lower value 0.999 | locus YOR083W, strain WHI5 (second series), stronger effect = lower value 1.02 | locus YPL055C, strain LGE1, stronger effect = lower value 1.02 | locus YPL241C, strain CIN2, stronger effect = lower value 1

NC(=O)c1ccc(N)nc1
inactive: locus YAL021C, strain ccr4, stronger effect = lower value 0.994 | locus YAL026C, strain drs2, stronger effect = lower value 1.01 | locus YAL030W, strain snc1, stronger effect = lower value 0.982 | locus YBR009C, strain hhf1, stronger effect = lower value 0.99 | locus YBR023C, strain chs3, stronger effect = lower value 0.995 | locus YBR171W, strain sec66, stronger effect = lower value 1.02 | locus YBR231C, strain swc5, stronger effect = lower value 0.989 | locus YBR279W, strain paf1, stronger effect = lower value 0.982 | locus YCL011C, strain gbp2, stronger effect = lower value 1 | locus YCL016C, strain dcc1, stronger effect = lower value 1 | locus YCL069W, strain vba3, stronger effect = lower value 1.01 | locus YCR088W, strain abp1, stronger effect = lower value 1.01 | locus YDL005C, strain med2, stronger effect = lower value 0.987 | locus YDL040C, strain nat1, stronger effect = lower value 0.988 | locus YDR001C, strain nth1, stronger effect = lower value 1.01 | locus YDR069C, strain doa4, stronger effect = lower value 0.981 | locus YDR137W, strain rgp1, stronger effect = lower value 1 | locus YDR159W, strain sac3, stronger effect = lower value 0.978 | locus YDR195W, strain ref2 0.942 | locus YDR297W, strain sur2, stronger effect = lower value 0.999 | locus YDR334W, strain swr1, stronger effect = lower value 0.99 | locus YDR335W, strain msn5, stronger effect = lower value 1 | locus YDR392W, strain spt3, stronger effect = lower value 1 | locus YEL003W, strain gim4, stronger effect = lower value 1 | locus YEL037C, strain rad23, stronger effect = lower value 1.01 | locus YEL061C, strain CIN8 (second series), stronger effect = lower value 1 | locus YER015W, strain faa2, stronger effect = lower value 0.997 | locus YER016W, strain bim1, stronger effect = lower value 0.997 | locus YER111C, strain swi4, stronger effect = lower value 1.01 | locus YER155C, strain BEM2 (second series), stronger effect = lower value 1.01 | locus YFR010W, strain ubp6, stronger effect = lower value 1 | locus YGL167C, strain pmr1, stronger effect = lower value 0.999 | locus YGL173C, strain kem1, stronger effect = lower value 0.993 | locus YGL227W, strain vid30, stronger effect = lower value 1.01 | locus YGL240W, strain doc1, stronger effect = lower value 1 | locus YGL253W, strain hxk2, stronger effect = lower value 1.01 | locus YHR013C, strain ard1, stronger effect = lower value 0.979 | locus YHR027C, strain rpn1, stronger effect = lower value 0.998 | locus YHR030C, strain SLT2, stronger effect = lower value 1.03 | locus YHR079C, strain IRE1, stronger effect = lower value 1.02 | locus YHR142W, strain chs7, stronger effect = lower value 1.01 | locus YJL092W, strain hpr5, stronger effect = lower value 1 | locus YJL095W, strain BCK1 (second series), stronger effect = lower value 0.989 | locus YJL095W, strain BCK1, stronger effect = lower value 1.03 | locus YJL115W, strain asf1, stronger effect = lower value 1 | locus YJL129C, strain trk1, stronger effect = lower value 1.01 | locus YJL154C, strain vps35, stronger effect = lower value 0.995 | locus YJL164C, strain tpk1, stronger effect = lower value 0.978 | locus YJL166W, strain qcr8, stronger effect = lower value 1.01 | locus YJR066W, strain TOR1, stronger effect = lower value 0.951 | locus YKL160W, strain elf1, stronger effect = lower value 0.975 | locus YKR026C, strain gcn3, stronger effect = lower value 1.01 | locus YKR091W, strain srl3, stronger effect = lower value 0.997 | locus YLL001W, strain dnm1, stronger effect = lower value 1.01 | locus YLL026W, stronger effect = lower value 0.999 | locus YLL041C, strain sdh2, stronger effect = lower value 1 | locus YLR027C, strain aat2, stronger effect = lower value 1.01 | locus YLR113W, strain HOG1, stronger effect = lower value 1.02 | locus YLR221C, strain rsa3, stronger effect = lower value 0.995 | locus YLR258W, strain gsy2, stronger effect = lower value 1 | locus YLR262C, strain YPT6 (second series), stronger effect = lower value 1.01 | locus YLR320W, strain mms22, stronger effect = lower value 0.995 | locus YLR342W, strain FKS1, stronger effect = lower value 0.996 | locus YLR357W, strain rsc2, stronger effect = lower value 0.967 | locus YLR370C, strain arc18, stronger effect = lower value 1 | locus YLR384C, strain iki3, stronger effect = lower value 0.986 | locus YML120C, strain ndi1, stronger effect = lower value 0.987 | locus YMR058W, strain fet3, stronger effect = lower value 0.999 | locus YMR125W, strain sto1, stronger effect = lower value 1.01 | locus YMR129W, stronger effect = lower value 0.983 | locus YMR205C, strain PFK2, stronger effect = lower value 0.998 | locus YMR231W, strain pep5, stronger effect = lower value 1 | locus YNL071W, strain lat1, stronger effect = lower value 0.99 | locus YNL183C, strain NPR1, stronger effect = lower value 0.961 | locus YNL209W, strain ssb2, stronger effect = lower value 0.996 | locus YNL248C, strain rpa49, stronger effect = lower value 1.01 | locus YNL322C, strain KRE1 (second series), stronger effect = lower value 0.986 | locus YNR049C, strain mso1, stronger effect = lower value 1.01 | locus YOR001W, strain rrp6, stronger effect = lower value 0.997 | locus YOR070C, strain gyp1, stronger effect = lower value 0.993 | locus YOR080W, strain dia2, stronger effect = lower value 0.993 | locus YOR083W, strain WHI5, stronger effect = lower value 1 | locus YOR106W, strain vam3, stronger effect = lower value 1.01 | locus YOR231W, strain MKK1, stronger effect = lower value 1.05 | locus YOR265W, strain rbl2, stronger effect = lower value 0.993 | locus YOR270C, strain vph1, stronger effect = lower value 1.02 | locus YOR290C, strain snf2, stronger effect = lower value 1.01 | locus YPL051W, strain arl3, stronger effect = lower value 0.993 | locus YPL078C, strain atp4, stronger effect = lower value 1 | locus YPL106C, strain sse1, stronger effect = lower value 0.992 | locus YPL240C, strain hsp82, stronger effect = lower value 0.993 | locus YPL256C, strain CLN2, stronger effect = lower value 1.03

Reference: PubChem BioAssay AID1159580 (chemical genetic matrix, 2015)
